Compound activity deposited in PubChem by several laboratories.
CYP2C19 inh – blockers of cytochrome P450 2C19 activity – biochemical, luminescence, ADME assay, primary screen | P33261 | CYP2C19 Supersomes, luciferin-H EGE luminescence, 30 min | inhibition, % at 5 µM | hit rate 21% among 96,000 | AID 778, 2007;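 active = CYP2C19 inhibition above a set limit at 5 µM in the primary screen, cut at about 50% in these data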;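 also: plate controls were negative control wells for no effect and 2.5 mM tranylcypromine positive control for full effect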
Target sequence (P33261 whole entry, looked up): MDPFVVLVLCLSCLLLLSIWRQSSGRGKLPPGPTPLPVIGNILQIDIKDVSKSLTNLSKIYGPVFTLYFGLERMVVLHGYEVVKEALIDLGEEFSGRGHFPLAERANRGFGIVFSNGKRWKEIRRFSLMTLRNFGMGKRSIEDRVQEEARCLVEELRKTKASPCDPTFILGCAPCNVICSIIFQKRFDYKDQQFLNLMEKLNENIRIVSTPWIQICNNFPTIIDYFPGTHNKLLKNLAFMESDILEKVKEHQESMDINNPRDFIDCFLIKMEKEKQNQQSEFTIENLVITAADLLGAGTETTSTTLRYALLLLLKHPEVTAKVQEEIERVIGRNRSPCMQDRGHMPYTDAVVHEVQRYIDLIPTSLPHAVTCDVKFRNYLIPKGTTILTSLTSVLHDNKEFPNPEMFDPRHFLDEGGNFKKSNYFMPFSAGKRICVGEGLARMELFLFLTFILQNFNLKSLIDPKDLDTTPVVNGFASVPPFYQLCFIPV
PostGolgi yeast – phenotypic screen on post-Golgi transport, primary screen; AID 739, 2007; inhibition, % at 10 µM; post-Golgi transport phenotypic cell assay; hit rate 0.9% among 98,000;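 also: yeast cells grown in 1536-well plates; yeast grown about 18 h at 30C before absorbance read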
CYP2C19 act – human CYP2C19 activators, primary screen, biochemical, luminescence; recombinant CYP2C19, luciferin-H EGE luminescence; stronger effect = higher value; 0 = fully inhibited enzyme, 1 = untreated enzyme; activation factor at 5 µM; 96,000 tested, under 10 active;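 active = activation factor of at least 2 at 5 µM in the primary screen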;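 also: 0 = wells with 2.5 mM tranylcypromine and 1 = vehicle-only wells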
CYP2C9 activ – human CYP2C9 activators, primary screen, biochemical, luminescence; Cytochrome P450 2C9 (Homo sapiens), P11712; recombinant CYP2C9, luciferin-H conversion; stronger effect = higher value; factor 1 = untreated enzyme, 0 = blocked; activation factor at 5 µM; hit rate 1.4% among 96,000; AID 1024, 2008;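 active = activation factor of 2 or more for CYP2C9 at a 5 µM dose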;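 also: 0 = sulfaphenazole-blocked wells and 1 = vehicle-only wells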
CYP2C9 inh – blockers of cytochrome P450 2C9 activity – biochemical, luminescence, ADME assay, primary screen; hit rate 20% among 96,000; CYP2C9 Supersomes, luciferin-H conversion; inhibition, % at 5 µM;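 active = blocking of liver enzyme CYP2C9 beyond about 50% at 5 µM, limit read from the data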
PostGolgi ctrl – growth inhibition of yeast control strain, primary screen, counter-screen for post-Golgi transport modulator project; efflux-deficient yeast background strain, growth absorbance A615, 16 h; inhibition, % at 10 µM; hit rate 5% among 98,000; AID 738, 2007
Starred values were filed as active, the others as inactive; nt = not tested or not shown. These entries were drawn from the full list. Rule as the data show it, unless noted: active = inhibition above about 30%; inactive = the rest.

SMILES	CYP2C19 inh	PostGolgi yeast	CYP2C19 act	CYP2C9 activ	CYP2C9 inh	PostGolgi ctrl
Cc1ccc(S(=O)(=O)N2c3ccccc3OCC2c2ccccc2)cc1 (stereo not given)	nt	-3	nt	nt	nt	25
O=c1[nH]c2ccsc2c(=O)n1-c1ccc(F)cc1	11	8	0.9	0.9	7	0
CCOc1ccc(C(=O)O)cc1OC	-14	-4	1.1	1.1	-13	6
Cc1noc(C)c1C(=O)NCCc1ccccc1	5	-15	0.9	1.1	-8	-5
O=S(=O)(NCCSc1ccc(Cl)cc1)c1ccc(F)cc1	37	-1	0.6	0.4	57*	19
COc1ccc(C(=O)CC(Nc2ccc([N+](=O)[O-])cc2)c2ccc(Cl)cc2)cc1 (stereo not given)	67*	-9	0.3	0.2	78*	15
O=C(Nc1nc(-c2ccc(S(=O)(=O)N3CCCCCC3)cc2)cs1)c1cccs1	10	-12	0.9	0.5	53*	9
Cc1ccc(S(=O)(=O)N2CCN(C(=O)C3=COCCO3)CC2)cc1C	97*	-1	0	1	3	0
CCn1c(CNC(=O)COC)nc2ccccc21	-5	-2	1	1.2	-20	6
Cc1ccc(-n2c(C)nc3c(cnn3-c3ccccc3Cl)c2=O)cc1C	59*	8	0.4	0.9	15	20
COc1ccc(S(=O)(=O)N2CCN(CC(=O)Nc3cccc(F)c3)CC2)cc1	54*	-4	0.5	1.4	-37	5
Cc1cc(N2CCCC2)nc(-c2ccccc2O)n1	10	8	0.9	0.7	27	8
CCOC(=O)c1c(CN2CCCCC2)n(C)c2ccc(OC)c(S(=O)(=O)c3ccccc3)c12	2	0	1	0.9	9	16
COC(=O)c1sc2ccccc2c1-n1cccc1C(=O)C(=O)Nc1ccc(C)cc1	38	-2	0.6	0	100*	7
O=C(NCc1ccccn1)C(F)(F)C(F)(F)C(=O)NCc1ccccn1	-9	9	1.1	1.1	-15	2
c1ccc(-c2ccccc2-n2cnnn2)cc1	43	nt	0.6	0.8	18	nt
Cc1n[nH]c(=O)nc1Nc1ccc(O)cc1	-6	8	1.1	1.1	-13	2
COc1ccc(CCN2C(=S)NC3CC2(C)Oc2ccc([N+](=O)[O-])cc23)cc1OC (stereo not given)	0	4	1	0.3	72*	23
CN1CCN(C(=O)N2CCNC2=O)CC1	-23	-1	1.2	1.3	-33	0
Cc1nc2cc(NC(=O)NCc3ccc4c(c3)OCO4)ccc2o1	16	1	0.8	0.6	38	4
C=CCSc1cc(C)nc2c(-c3ccc(Cl)cc3)c(C)nn12	19	-7	0.8	0.8	15	13
COc1ccc(/C=N/n2cnnc2SCc2ccc(OC)cc2)cc1	20	14	0.8	1	1	13
O=C(c1ccc(S(=O)(=O)N2CCCC2)cc1)N1CCCc2ccccc21	97*	-5	0	0.1	88*	-6
Cc1ccc(NC(=O)CCn2c(=O)oc3ccccc32)c(C)c1	29	0	0.7	1	5	18
Cn1/c(=N/N=C/c2ccc([N+](=O)[O-])cc2)sc2ccccc21	15	8	0.8	1.2	-19	-2
CN(C)c1ccnc(Oc2ccccc2)c1C#N	29	1	0.7	0.6	39	-5
CCOc1ccc(C2/C(=C(/O)c3ccc(Cl)cc3)C(=O)C(=O)N2CCCN(C)C)cc1OC (stereo not given)	-26	nt	1.3	1.3	-30	nt
COc1ccccc1-n1c(SCC(=O)Nc2cccc(C)c2)nc2c(c1=O)SCC2	83*	3	0.2	0.3	74*	-4
CCOC(=O)C1CCCN(c2ncnc3c2[nH]c2cccc(OC)c23)C1 (stereo not given)	63*	-3	0.4	0.5	47	6
CCN1CCN(C2=NC(=O)/C(=C/c3ccc(C)o3)S2)CC1	-2	0	1	1.5	-48	1
